Assay outcomes deposited in PubChem by National Center for Advancing Translational Sciences (NCATS).
RGS4 inh – blocks human RGS4-accelerated GTP hydrolysis; Potency, µM (highest dose often 114 µM), usual class: inhibitors; AID 504845; Transcreener GDP fluorescence polarization, RGS4-accelerated GTP hydrolysis; hit rate 0.039% among 390,000; P49798; note: nearly all actives have a fitted effect of over 75% in size
Target sequence (P49798 whole entry, looked up): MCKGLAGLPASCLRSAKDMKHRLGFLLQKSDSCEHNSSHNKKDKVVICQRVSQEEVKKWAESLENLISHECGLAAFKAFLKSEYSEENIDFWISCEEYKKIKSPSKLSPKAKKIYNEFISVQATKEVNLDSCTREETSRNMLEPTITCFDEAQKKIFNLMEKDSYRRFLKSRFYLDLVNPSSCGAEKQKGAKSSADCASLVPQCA
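MLSMR compounds (23 nl, pin-transferred) preincubated 10 min at room temperature with a 500nM (2x) first reagent, then RGS4 at 900nM (2x) plus Transcreener GDP mix added; fluorescence polarization (620/688 nm) read before and after 90 min at 30 °C.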
SW480 rerep – induces DNA re-replication in SW480 colon adenocarcinoma cells | SW480 DNA re-replication, Hoechst DNA content imaging, 48 h | Potency, µM (doses to about 46.1 µM), most hits filed as activators | hit rate 1.8% among 340,000 | AID 624297; note: nearly all actives have a fitted effect of over 55% in size
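Image-based DNA-content assay: after two days of treatment, nuclei were labelled with the DNA dye Hoechst and imaged, and hits were compounds raising the count of nuclei showing high fluorescence intensity.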
KB-V1 cytotox – kills drug-selected multidrug resistant KB-V1 cells; KB-V1 MDR cells viability, CellTiter-Glo, 72 h; Potency, µM (series often up to 46.1 µM), hits mostly cytotoxic; hit rate 3.4% among 400,000; AID 1347076; note: nearly all actives have a fitted effect of over 60% in size
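Following 72 h at 37 degrees C with compound, KB-V1 cell viability was read by CellTiter-Glo luminescence, medium being phenol-red-free DMEM plus 10% FBS; concentration-response parameters came from normalized, curve-fitted qHTS data.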
KB-3-1 tox – KB-3-1 parental cell cytotoxicity; KB-3-1 viability, CellTiter-Glo ATP luminescence, 72 h; Potency, µM (highest dose often 46.1 µM), usual class: cytotoxic; hit rate 1.4% among 400,000; AID 1347075; note: nearly all actives have a fitted effect of over 60% in size
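Viability of parental KB-3-1 cells, measured by CellTiter-Glo luminescence, followed a 72 h incubation at 37 °C with pinned compounds in phenol-red-free DMEM containing 10% FBS.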
MCF10A rerep – inducers of DNA re-replication in MCF 10A breast cells; hit rate 2.9% among 350,000; MCF 10A DNA re-replication, Hoechst nuclear intensity, 48 h; Potency, µM (doses to about 46.1 µM), usual class: activators; note: nearly all actives have a fitted effect of over 50% in size
TSG101-PTAP inh – blocks PTAP/TSG101 interaction to inhibit HIV-1 budding; Fluorescence polarization, FITC-PTAP peptide / Tsg101 binding; 340,000 tested, under 10 active; Potency, µM (doses to about 115 µM), actives largely listed as inhibitors; AID 493005; active = well fitted inhibition curve with a large enough effect in the main read-out, with a control signal flat, not every such curve was filed as active; inconclusive = small, poorly fitted or top-dose-only effect, or effect the other way, or a change in a side signal; inactive = no such curve, though single readings can be large or run the other way
Target sequence (Q99816 whole entry, looked up): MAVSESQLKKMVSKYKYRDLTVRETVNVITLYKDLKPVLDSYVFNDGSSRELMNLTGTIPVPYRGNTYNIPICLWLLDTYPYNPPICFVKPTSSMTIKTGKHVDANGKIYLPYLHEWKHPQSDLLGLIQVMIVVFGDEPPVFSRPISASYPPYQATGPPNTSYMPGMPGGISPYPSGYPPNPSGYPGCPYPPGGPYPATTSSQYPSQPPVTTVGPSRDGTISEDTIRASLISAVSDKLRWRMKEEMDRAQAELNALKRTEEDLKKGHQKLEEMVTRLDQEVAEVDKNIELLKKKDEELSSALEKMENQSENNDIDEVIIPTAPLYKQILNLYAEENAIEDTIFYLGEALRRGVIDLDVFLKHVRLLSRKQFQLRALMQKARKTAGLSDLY
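Steps: Tsg101 binding domain dispensed (10 uM final), compounds pinned in DMSO, FITC-labeled PTAP-motif peptide added (50 nM final); after 20 min binding at room temperature, polarization measured.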
Hits are given with their value; – = inactive; ? = inconclusive; · = not tested or not shown; [ ] = another dose, or the depositor's remark. Most compounds without a hit are left out; they make up all but 6.6% or so of the library. Unless noted, calls come from the whole dose curve; as a rule, active = well fitted curve in the direction sought with a large enough effect; inconclusive = small, poorly fitted or top-dose-only effect, or another doubt; inactive = no such curve, though single readings can be large; an effect the other way counts as inactive or inconclusive.

SMILES	RGS4 inh	SW480 rerep	KB-V1 cytotox	KB-3-1 tox	MCF10A rerep	TSG101-PTAP inh
CC1CCN(C(=O)Cn2cc(SCC(=O)NCc3ccc(F)cc3)c3ccccc32)CC1	–	·	·	·	·	·
COc1ccc2[nH]c(C)c(C(=O)CN(C)CC(OC)OC)c2c1	·	·	–	–	·	·
COc1cc([N+](=O)[O-])cc(/C=N/NC(=O)Cn2cncn2)c1O	–	–	?	?	16.4µM	–
COc1cccc(Cn2cnc(-c3ccccc3OC)c2-c2cccnc2)c1	·	·	–	–	·	·
CCOc1ccc(NC(=O)N2CCC(n3nnc4cc(C)ccc43)CC2)cc1	–[11.4 µM]	15µM	?	–	–	–
CCc1cccc(NC(=O)c2nc(-c3ccncc3)no2)c1	–	·	?	–	·	·
CCC(=O)Nc1ccc(/C(C)=N/NC(=O)c2c(-c3ccccc3Cl)noc2C)cc1	–	–	–	–	–	–
O=C(c1ccc(Cl)c(S(=O)(=O)N2CCCC2)c1)N1CCN(c2ccc(F)cc2)CC1	–	–	5.8µM	?	?	–
CC(=O)O[C@@]12CO[C@@H]1C[C@H](O)[C@@]1(C)C(=O)[C@H](O)C3=C(C)[C@@H](OC(=O)C(O)[C@@H](NC(=O)OC(C)(C)C)c4ccccc4)C[C@@](O)([C@@H](OC(=O)c4ccccc4)[C@H]21)C3(C)C (some centres undefined)	·	0.0075µM	·	·	?	·
COc1ccc(NC(=O)CN2CCN(C3c4ccccc4-c4ccccc43)CC2)c(OC)c1	–	–	–	?	8.2µM	–
COc1ccc(-c2nnc3ccc(SC(C)C)nn23)cc1OC	–	·	21µM	–	·	·
C=C1C(O)[C@@H]2O[C@]3(CC[C@H](/C=C/C(C)[C@@H]4CC(C)=CC5(O[C@H](C[C@@](C)(O)CO)CCC5O)O4)O3)CC[C@H]2O[C@@H]1C(O)CC(C)[C@H]1OC2(CCCCO2)CCC1C (some centres undefined)	–	?	?	0.0206µM	–	–
COc1ccc(C2/C=C\CN(C(=O)C3CC3)C(Cc3ccccc3)C(=O)N2Cc2ccc(F)cc2)cc1 (centres undefined)	–	·	·	·	·	·
CC(NC(=O)c1noc2c1CCCC2)c1ccccc1 (centres undefined)	?	–	16.4µM	–	–	–
Cc1ccc(S(=O)(=O)N/N=C\c2ccc([N+](=O)[O-])o2)cc1C	–	–	–	–	–	–
Cc1cc(C)c2c(CN3CCCCC3)cc(=O)oc2c1	–	–	–	–	–	–
Cc1ccc(C2(C)NC(=O)N(CC(=O)NCCN3C(=O)S/C(=C\c4cccnc4)C3=O)C2=O)cc1 (centres undefined)	–	5.8µM	–	–	–	–
Cc1cccc(N2CCN(C(=O)c3cc(S(=O)(=O)N4CCOCC4)cn3C)CC2)c1C	–	–	–	–	?	–
CC1=C(Nc2ccc(C(=O)O)cc2)C(=O)c2ccccc2C1=O	–	–	–	?	?	–
O=C(/C=C/c1ccco1)NC(=S)Nc1ccc(N2CCOCC2)c(Cl)c1	–	5.2µM	?	4.1µM	?	–
CC1(C)Oc2ccc3ccc(=O)oc3c2/C(=C/NC2CCCCC2)C1=O	–	?	?	–	15µM	–
Cc1c(NC2(C#N)CCCC2)c(=O)n(-c2ccccc2)n1C	–	–	–	–	?	–
Cc1[nH]c2ccccc2c1C(=O)CSC(=S)N1CCCCC1	–	–	13µM	–	–	–
COc1ccccc1CNC(=O)c1ccc(N2Cc3cccc(OC)c3Oc3ncccc32)s1	–	·	–	–	·	·
O=C(NCC(c1cccs1)N1CCOCC1)C1CCN(S(=O)(=O)c2c(Cl)cccc2Cl)CC1 (centres undefined)	–	–	?	–	–	–
SMILES	RGS4 inh	SW480 rerep	KB-V1 cytotox	KB-3-1 tox	MCF10A rerep	TSG101-PTAP inh
Cc1cc(-c2ccccc2)nc(N/N=C/c2ccc([N+](=O)[O-])cc2)n1	–	–	23µM	–	–	–
Fc1ccc(/C=N/NC(=S)Nc2ccc(Cl)cc2Cl)cc1	–	?	?	5.17µM	–	–
CCOC(=O)C1CCCN(C(=O)CN2C(=O)/C(=C/c3ccc(OC)cc3)Oc3ccccc32)C1 (centres undefined)	–	–	16µM	–	?	–
CCCc1cc(-c2nc(-c3ccc(Cl)cc3)cs2)ccn1	–	–	16µM	–	?	–
COc1ccccc1/C=C/c1ccc2ccccc2n1	·	·	–	–	·	·
CCc1ccc(Cn2c(CNS(=O)(=O)c3ccc4c(c3)CCCC4)nc3cccnc32)cc1	–	·	·	·	·	·
Cc1ncc(COCc2ccccc2)c(CO)c1OCc1ccccc1	–	–	18µM	–	–	–
CCOc1cc(-c2ccc(OC(=O)c3ccc(Cl)cc3)c(OC)c2)cc(=O)c2c(C)oc(C)c12	–	·	·	·	·	·
Cc1ccc(-c2nc(Nc3ccc(O)cc3)c3ccccc3n2)cc1	–	?	?	?	?	–
COc1ccc(OC)c(Nc2nc(=O)c3cccnc3s2)c1	?	–	?	–	–	–
Cc1ccc(CN2C(=O)C3CCCN3c3ncccc32)cc1 (centres undefined)	–	?	–	–	23.1µM	–
COc1ccc(NC(=O)Cn2c(=O)ccc3cc(S(=O)(=O)N4CCCC4)ccc32)cc1Cl	–	·	–	–	·	·
O=C(c1cc2ccccc2oc1=O)N(Cc1ccco1)Cc1cccs1	–	–	5.2µM	–	?	–
O=C(O)c1ccc(/C=N/NC(=O)c2cc(-c3cccs3)nc3ccccc23)cc1	–	–	?	–	?	–
CCOC(=O)c1ccc(NC(=O)C2=C(C)C(=O)OC23CCN(C(C)C)CC3)cc1	–	·	–	–	·	·
O/N=C(/CI)c1ccc2ccccc2c1	·	·	–	–	·	·
O=C(Nc1nccs1)c1ccc(COc2ccccc2Br)o1	–	–	15µM	?	–	–
O=C(Nc1nc2c(F)cc(F)cc2s1)c1ccc(S(=O)(=O)N2CCc3ccccc32)cc1	–	·	–	?	·	·
O=C(CCCn1c(=O)c2cccn2c2cccnc21)Nc1ccccc1C(F)(F)F	–	·	·	·	·	·
CC(C)OC(=O)c1c(NC(=O)c2ccco2)sc2c1CCCCC2	–	–	–	–	16µM	–
Nc1nc(Nc2ccccc2)nc(NCc2ccccc2)c1[N+](=O)[O-]	–	–	?	?	–	–
Cc1cn2c(=O)cc(COc3ccc(NC(=O)COc4ccccc4)cc3)nc2s1	–	·	–	–	·	·
S=c1[nH]nc(-c2cccc(Cl)c2)n1/N=C/c1ccc(-c2ccccc2Br)o1	–	–	–	?	–	–
COc1cc(C2C=C(c3cccs3)Nc3ncnn32)cc(OC)c1OC (centres undefined)	–	?	3.7µM	1µM	?	?
CCOc1ccc2nc(NC(=O)Cn3[nH]c(=O)c4ccccc4c3=O)sc2c1	–	–	–	?	21µM	–
COc1ccc(C(=O)Nc2nc(-c3nnn(-c4ccc(F)cc4F)c3C)ns2)cc1	–	·	?	–	·	·
CCCCc1c(-c2ccccc2OC)ncn1Cc1ccc(Cl)cc1	·	·	21µM	?	·	·
Cc1cccc(N2CCN(C(=S)Nc3ccc4nc5n(c(=O)c4c3)CCCCC5)CC2)c1C	–	?	?	?	23µM	–
CN=CC1=C(O)c2ccccc2C1=O	–	–	–	–	13µM	–
